Measured values from PubChem BioAssay AID1986 (Sanford-Burnham Center for Chemical Genomics, 2009).
Where “and” joins values, the source holds several entries; their conditions need not be identical. Identical values can stand only once. Screen size: about 290,000 compounds; about 890 (0.31%) were called active. Cut-off read from the data, not from the text of the source: active = inhibition mostly above about 52% (no sharp cut-off); inactive = mostly below about 76%. What follows is part of a selection rich in actives, with near analogues and random picks from the rest. The source holds several records for some structures; these can differ, active in one and inactive in another.

Assay: inhibitors of HIV fusion peptide binding, primary screen, biochemical, uHTS, fluorescence dequenching (AID 1986)
Settings: cell-free peptide binding, 30 min, stronger effect = higher value
[1] = measured here: repeat confirmation average inhibition, at 18.6 µM

SMILES	inhibition (at 20 µM)	inhibition [1]
Nc1nnc(SCc2ccc([N+](=O)[O-])cc2)s1	0.4% (inactive)	
CC(C)n1cc(C(=O)c2ccccc2O)cc(C#N)c1=O	-0.9% (inactive)	
Cn1nc(C(F)(F)F)cc1-c1ccc(/C=C(\C#N)C(=O)c2cccc(C(F)(F)F)c2)s1	55.2% (active)	
Cc1cnc(C(=O)OCc2csc(CC(=O)Nc3ccccc3C)n2)cn1	1.8% (inactive)	
COc1cc(/C=C2/C(=N)N3N=C(C)SC3=NC2=O)ccc1OS(=O)(=O)c1ccc(C)cc1	13.4% (inactive)	
CC(C)(C)n1nc2c(c1NC(=O)Cc1cccc3ccccc13)CS(=O)C2 (configuration not stated)	-1.8% (inactive)	
Oc1cccc(C=Nc2cccc3ccccc23)c1O	36.3% (inactive)	
CC1CCC2(CC1)Nc1ccccc1C(=O)N2c1ccccc1 (configuration not stated)	-0.5% (inactive)	
COc1ccccc1C(NC(C)=O)c1cc(Cl)c2cccnc2c1O (configuration not stated)	-2.4% (inactive)	
COc1ccc(N=Nc2n(C)c3ccccc3[n+]2C)cc1	79.3% (active)	
Cc1cc(OCC(=O)NCc2cccnc2)c2c(C)c(Cc3ccccc3)c(=O)oc2c1	1.1% (inactive)	
CCOC(=O)CCSc1nc(C)cc(C(F)(F)F)c1C#N	82% (active)	50.9%
CC(C)N1CCc2c(sc(NC(=O)Cc3ccccc3)c2C#N)C1	-0.4% (inactive)	
CCOC(=O)c1cc(CC)sc1NC(=O)COc1ccc2c(C)cc(=O)oc2c1	-0.1% (inactive)	
CCSC1=N/C(=C\C=C2/Oc3ccccc3N2CC)C(=O)S1	109% (active)	63%
CC(C)Cn1c(N)c(C(=O)COC(=O)c2ccncc2)c(=O)n(C)c1=O	0.1% (inactive)	
Cc1snc(SCc2cccc(Cl)c2)c1C#N	-1.1% (inactive)	
O=C(Nc1nnc(CCc2ccccc2)s1)c1ccc(F)cc1	1.8% (inactive)	
Cc1ccccc1-c1cc(=O)c2c(O)cccc2o1	-1.7% (inactive)	
O=C(O)c1cccc(-c2ccc(/C=N/n3cnnc3)o2)c1	1.6% (inactive)	

SMILES	inhibition (at 20 µM)	inhibition [1]
CN(C)c1cccc2c(/C=N/O)ccc(N(C)C)c12	-1.6% (inactive)	
COc1ccc2c(Cl)c(C(=O)N/N=C3\CCCC(=O)C3)sc2c1	77.7% (active)	
COc1ccccc1-c1nc(S(=O)(=O)c2ccc(Cl)cc2)c(N(C)C)o1	0.1% (inactive)	
CC(C)c1ccc(NC(=O)CCNS(=O)(=O)c2ccc3[nH]c(=O)oc3c2)cc1	2.1% (inactive)	
COc1ccc(/C=C2\N=C(C)OC2=O)cc1OC	0.7% (inactive)	
CC(C)(C)n1nnnc1CN1CCN2CCCC2C1 (configuration not stated)	1.1% (inactive)	
O=S(=O)(c1ccccc1)N1CCN(c2nnc(-c3ccccc3)c3ccccc23)CC1	0% (inactive)	
COc1ccccc1NC(=O)CSc1nnc(Cn2c(=O)sc3ccccc32)n1C	0.2% (inactive)	
CCOC(=O)C1CCN(C(=O)Nc2ccc3nc(-c4ccco4)c(-c4ccco4)nc3c2)CC1	68.6% (active)	
Cc1ccc(C(=O)CC(C(=O)O)n2cncn2)cc1 (configuration not stated)	1.7% (inactive)	
COc1ccc(/C=C2\C(=O)NC(=S)N2C(=O)c2ccc(C)cc2)cc1	63.6% (active)	
COc1ccccc1CC(=O)Nc1cccc2c1CCCC2	-2.5% (inactive)	
Cc1cc(C(=O)Nc2cccnc2)cs1	0.7% (inactive)	
CC(C)c1ccc(S(=O)(=O)/N=C2\C=C(NS(=O)(=O)c3ccccc3)C(=O)c3ccccc32)cc1	74.7% (active)	
O=C(N/N=C\c1ccc2c(c1)OCO2)c1ccc(Cn2cc(Br)c([N+](=O)[O-])n2)o1	-2.8% (inactive)	
CCOC(=O)c1ccc(N=C2SC(C(=O)NC)CC(=O)N2Cc2ccc(F)cc2)cc1 (configuration not stated)	0.9% (inactive)	
CCOc1ccc(C(=O)Nc2ncccc2Cl)cc1	1.2% (inactive)	
C[n+]1ccc(/C=C/c2ccccc2O)c2ccccc21	1.2% (inactive)	
Cc1oc2cc([N+](=O)[O-])c(O)c([N+](=O)[O-])c2c1C(=O)c1ccc(Cl)cc1	19.8% (inactive)	
CC(C)C(=O)NNC(=O)c1csc(-c2cccs2)n1	0% (inactive)	

SMILES	inhibition (at 20 µM)	inhibition [1]
COC(=O)c1ccc(CSc2nc3ccccc3[nH]2)o1	1.5% (inactive)	
COc1ccc2nc(SCC(=O)Nc3nonc3C)[nH]c2c1	0.1% (inactive)	
CCCCCCCCCCCCCCCCn1cc[n+](C)c1	137% (inactive) and 70.3% (active)	
Cc1ccc(-n2c3c(cc(C(=O)NC4CCSC4=O)c2=O)C(=O)CCC3)cc1 (configuration not stated)	-1.5% (inactive)	
Clc1ccc(Cn2cc(/C=N/n3cnnc3)c3ccccc32)c(Cl)c1	-3% (inactive)	
O=C(N/N=C/c1ccccn1)c1cc(C2CC2)[nH]n1	-0.3% (inactive)	
COC(=O)N=Nc1c(O)n(Cc2ccccc2)c2ccccc12	-1.9% (inactive)	
CC1C/C(=C/c2ccncc2)C(=O)/C(=C/c2ccncc2)C1 (configuration not stated)	1.9% (inactive)	
Cc1nn(-c2ccccc2)c(N2CCCC2)c1/C=N/Nc1ccc(S(=O)(=O)Nc2ccccc2)cc1[N+](=O)[O-]	-3.9% (inactive)	
CC(C)(C)C1C/C(=C/c2ccco2)C(=O)/C(=C/c2ccco2)C1 (configuration not stated)	61.8% (active)	
O=C(COC(=O)CCc1ccc(S(=O)(=O)N2CCOCC2)cc1)NC(=O)NC1CCCCC1	0.6% (inactive)	
C(=C\c1ccccc1)/CNn1cnnc1	-2.1% (inactive)	
CCOC(=O)C1=C(C)N(CC)C(=S)NC1c1ccccc1OC(F)F (configuration not stated)	-2% (inactive)	
Cc1cc(O)c(CN(C)C)c2c1C(=O)/C(=C/c1ccco1)O2	29.7% (inactive)	
Cc1cc(C)c2c(c1)NC(C(=O)O)C1CC=CC21 (configuration not stated)	60.2% (active)	
Cc1cc(C)c2nc(-c3ccccn3)cc(C(=O)Nc3ccc(S(=O)(=O)Nc4cc(C)on4)cc3)c2c1	59% (inactive)	21.6%
Cc1ccc(N2C(=O)[C@@H]3C(C(=O)CN4C(=O)c5ccccc5C4=O)=NN[C@@H]3C2=O)c(C)c1	-2.5% (inactive)	
N#Cc1c(N)sc2c1CCCCCC2	-2% (inactive)	
COc1ccc(C(=O)C2CCCN(C(=O)c3csc(C(C)=O)c3)C2)c(C)c1 (configuration not stated)	1.4% (inactive)	
